From PubChem BioAssay AID1239 (SRMLSC, 2008)
The whole screen tested about 190,000 compounds, of which about 3,100 (1.6%) were called active. Shown is part of a subset that was picked to be rich in actives. A number with no mark means an inactive call. No stated cut-off is given here; in the data, active means fold change above about 3.3; inconclusive means no clear call, values can overlap the other calls; inactive means below that.

test: activators of NF-kB expression in neurons, primary screen, cell-based, HTS (AID 1239); conditions: human neuronal cells, NF-kB reporter expression; at 12.5 µM; hits give high values

| SMILES | fold change |
| --- | --- |
| O=C(Oc1cccc(NC2=NS(=O)(=O)c3ccccc32)c1)c1ccncc1 | 1.14 |
| Cc1ccc(NC(=O)NC2CCCCC2)cc1S(=O)(=O)N1CCOCC1 | 1.06 |
| Cc1cc(NC(=O)Nc2ccccc2[N+](=O)[O-])no1 | 1.12 |
| COCCNc1nc(N)c([N+](=O)[O-])c(NCCO)n1 | 0.91 |
| C/C(=N/OC(=O)c1cccc(C(F)(F)F)c1)c1cnccn1 | 1.18 |
| CCOc1cnc(C(=O)NNC(=O)c2ccccc2Br)o1 | 1.13 |
| Cc1ccccc1Nc1nc(N)nc(CSc2ccccc2)n1 | 5.08 (active) |
| COc1ccc(CNc2c(CO)cnc3c2cnn3C)cc1 | 1.06 |
| Cc1nc(N2CCC(C)CC2)c2c(C)c(C(=O)Nc3cc(F)ccc3C)sc2n1 | 0.88 |
| COC(=O)C(C)NC(=O)COc1ccc2ccccc2c1 (stereo not given) | 1.1 |
| COc1cc(SC)ccc1C(=O)Nc1nc(C)cs1 | 0.52 |
| CC(C)CC(=O)N/C(N)=N/c1nc2ccccc2s1 | 8.73 (active) |
| Cc1cccc(C(=O)N2CCCN(C(=O)c3cccc(C)c3)CC2)c1 | 1.1 |
| COC(=O)[C@H](C)[C@H]1C[C@]1(C)[C@H](NC(=O)OCc1ccccc1)c1ccccc1 | 0.97 |
| CCOn1c(=O)c(=O)n(O)c2ccccc21 | 1.15 |
| CCOc1cc(NC(=S)NCCCN(C)C)c(OCC)cc1NC(=O)C1CC1 | 0.96 |
| CC(=O)Nc1ccc(/C=N/NC(=O)c2cccs2)cc1 | 3.48 (active) |
| COc1cc(/C=N/O)ccc1OCc1ccc([N+](=O)[O-])cc1 | 6.35 (active) |
| COc1ccc2c3c(c(=O)oc2c1OCC(=O)C(C)(C)C)CCCC3 | 1.12 |
| Cc1ccc(-c2nc3ccccc3[nH]2)cc1N | 6.83 (active) |
| CN(C)c1nccc(NCc2ccccc2)c1C#N | 1.55 |
| COc1ccc(-c2[nH]ncc2CN(C)Cc2cc(C)[nH]n2)c(F)c1 | 0.97 |
| CC(=O)c1ccc(N=C2SCCCN2C(=O)C2CCCCC2)cc1 | 1.75 |
| CC(C)Cc1cc(C(=O)Nc2cc(Br)ccc2O)no1 | 6.03 (active) |
| COc1ccc(C(=O)NCC(=O)N/N=C/c2ccc([N+](=O)[O-])s2)cc1OC | 0.62 |
| O=C(C1CCN(C2CCN(Cc3cccc4c3OCO4)CC2)CC1)N1CCOCC1 | 1.05 |
| COc1ccc(C2=Nc3cc(C)ccc3OC2)cc1 | 6.75 (active) |

| SMILES | fold change |
| --- | --- |
| COCCSc1nnc(NC(=O)c2cc(OC)c(OC)cc2[N+](=O)[O-])s1 | 1.11 |
| CC1=NCCN1S(=O)(=O)c1cccc([N+](=O)[O-])c1 | 1.03 |
| O=C(Nc1ccccc1)c1cc2ccccc2[nH]1 | 3.43 (active) |
| O=C(CN(c1cccc(Cl)c1)S(=O)(=O)c1ccccc1)NN=C1CCCC1 | 1.17 |
| COc1ccc(NC(=O)Nc2ccc3nc(C)c(C)nc3c2)cc1 | 0.77 |
| O=C(Nc1ccc(F)cc1)N1CCN(c2ccc(F)cc2)CC1 | 1.12 |
| Nc1ccc(C(=O)NCc2ccccc2)cc1 | 1 |
| CC(C)c1ccc(NC(=O)NC2CCCCC2)cc1 | 5.47 (active) |
| COC(=O)c1nc2ccccc2s1 | 0.91 |
| O=C(OCC(=O)c1cccs1)c1ccc([N+](=O)[O-])o1 | 0.88 |
| NS(=O)(=O)c1cc(C(=O)NCCOc2ccccc2)c(Cl)cc1Cl | 0.66 |
| O=C(NCCCn1ccnc1)c1cc(-c2ccccc2)on1 | 8.21 (active) |
| O=C(Cc1cccc2ccccc12)NCCC1=CCCCC1 | 1.12 |
| Cc1ccc(-n2cc3ccc([N+](=O)[O-])cc3n2)cc1 | 9.31 (active) |
| Cc1ccc(N=Cc2c(O)n(-c3nccs3)c(=O)c3ccccc23)c(C)c1 | 1.01 |
| CCn1c(N)c(Br)c(=O)[nH]c1=O | 0.94 |
| CCn1c(SCC(=O)N(C)C2CCS(=O)(=O)C2)nnc1-c1cccs1 (stereo not given) | 1.03 |
| O=C(Cc1cccc2ccccc12)Nc1ccc2oc(-c3ccccc3)nc2c1 | 1.24 |
| O=C(NCCc1ccccc1)c1ccc(OCCOc2ccccc2)cc1 | 1.27 |
| CC(NC(=O)Nc1ccc2c(c1)OCO2)c1ccncc1 (stereo not given) | 1.61 |
| O=C(Nc1nc2ccc(S(=O)(=O)N3CCCC3)cc2s1)C1CCCO1 (stereo not given) | 0.92 |
| COc1ccc(-c2ccc(CCC(=O)O)n2-c2ccc(O)cc2)cc1 | 0.84 |
| O=C(NCc1cccnc1)c1cccc(-c2cc3ccccc3oc2=O)c1 | 0.93 |
| CCN(CC)c1ccc2oc(=O)c(C)nc2c1 | 0.65 |
| Cc1cccc(NC(=O)c2cc([N+](=O)[O-])ccc2N2CCN(C)CC2)c1 | 0.95 |
| CC1(C)CN(c2ccc(-c3ccnc4ncnn34)cc2)C1=O | 1.23 |
| N/C(=N\OC(=O)/C=C/c1ccccc1)c1ccc(Br)cc1 | 1.46 |

| SMILES | fold change |
| --- | --- |
| O=C(CN1CCC(O)(c2ccccc2)CC1)Nc1ccc2c(c1)OCCO2 | 0.97 |
| Cc1c(NC(=O)CSc2cccc3cccnc23)c(=O)n(-c2ccccc2)n1C | 7.73 (active) |
| O=C(Nc1cc2ccccc2oc1=O)C1CCCCC1 | 4.4 (active) |
| NC(=O)C1CCN(Cc2nc3c(Br)cc(Br)cc3c(=O)[nH]2)CC1 | 1.47 |
| CCc1ccc(NC(=O)N2CCN(c3ccccc3)CC2)cc1 | 1.34 |
| CSCC(=O)N1CCCC(C(=O)c2cc(F)ccc2F)C1 (stereo not given) | 1.18 |
| Cc1cccc(-n2c(C)cc(/C=N/NC(N)=S)c2C)c1 | 1.29 |
| CC1Cc2ccccc2N1S(=O)(=O)c1c(N)n(C)c(=O)n(C)c1=O (stereo not given) | 1.07 |
| COc1cc(OC)cc(C(=O)OCC(=O)Nc2ccc(F)cc2F)c1 | 1.18 |
| COc1ccc(-c2nc3cnccn3c2NC(C)(C)CC(C)(C)C)cc1O | 0.68 |
| NC(N)=N/N=C/c1ccc(Cl)c([N+](=O)[O-])c1 | 1.03 |
| COC(=O)C1=C(C)N(C)C(=O)NC1c1ccc([N+](=O)[O-])o1 (stereo not given) | 0.88 |
| OCCC1CN(Cc2ccc3nsnc3c2)CCN1C1CCCC1 (stereo not given) | 5.55 (active) |
| C/C(=N\NC(=S)NCc1ccccc1)C1CCCCC1 | 1.07 |
| NS(=O)(=O)c1cccc(NC(=O)CN2CCCc3ccccc32)c1 | 0.95 |
| Cc1ccccc1C(=O)Nc1ccc(N2CCCCCC2)cc1 | 3.92 (active) |
| Cc1occc1C(=O)N1CCCc2ccccc21 | 1.12 |
| CCn1cc(CN2CCCC(CNS(=O)(=O)Cc3ccccc3)C2)cn1 (stereo not given) | 0.89 |
| O=C1C2C3C=CC(C3)C2C(=O)N1c1ccc(-c2nc3ccccc3c(=O)o2)cc1 (stereo not given) | 1.08 |
| CC(=O)c1sc(NC(=O)c2cccc3ccccc23)nc1C | 0.7 |
| N/C(=N\OC(=O)Cc1ccccc1[N+](=O)[O-])c1ccc(Br)cc1 | 1.12 |
| CCc1cc2c(=O)c(-c3ccc(F)cc3)c(C(F)(F)F)oc2cc1OCC(=O)O | 1.1 |
| COc1ccc(N2CCN(c3ccc([N+](=O)[O-])cc3Cl)CC2)cc1 | 0.93 |
| NC(=O)c1ccc(NC(=O)COC(=O)C(Cc2ccccc2)NC(=O)c2ccccc2)cc1 (stereo not given) | 0.99 |
| CC(=O)c1cc(C#N)c(N2CCCCC2)nc1C | 1.09 |
| COC(=O)C1=CN(Cc2ccc(OC)c(OC)c2)C=C(C(=O)OC)C1c1cccs1 | 0.73 |
| CSc1ccccc1C(=O)NCc1ccccc1 | 1.09 |

| SMILES | fold change |
| --- | --- |
| COc1ccccc1OCc1nc2ccccc2s1 | 4.3 (active) |
| COc1ccccc1-n1ccnc1SCC(=O)NC(C)(C)C | 1.09 |
| CC(C)(C)N(CC#CCC(O)(c1ccccc1)C1CCCC1)CCO (stereo not given) | 1.15 |
| O=C(COc1ccc([N+](=O)[O-])cc1)Nc1ccc(N2CCCC2)cc1 | 1.07 |
| CCC1C/C(=C/c2cccs2)C(=O)/C(=C/c2cccs2)C1 (stereo not given) | 1.07 |
| COc1cc(SC)ccc1C(=O)Nc1cc(C)ccn1 | 1.01 |
| NS(=O)(=O)c1ccc(NC(=O)COC(=O)c2ccc(Cl)nc2)cc1 | 0.87 |
| CC1CCCN(c2ccc(C(=O)NCCc3ccccc3)cn2)C1 (stereo not given) | 4.24 (active) |
| Cc1ccc(C(=O)NCCNC(=O)c2ccccc2)cc1 | 1.15 |
| COc1ccc(CCNc2nc(-c3cccc(NC(C)=O)c3)cs2)cc1OC | 0.5 |
| Cn1cnc(C(F)(F)F)c1-c1ccc([N+](=O)[O-])cc1 | 1.2 |
| Cc1ccnc(Nc2nc3ccccc3s2)n1 | 4.25 (active) |
| O=S(=O)(c1cccs1)N1CCc2ccccc2C1 | 1.07 |
| Cc1ccc(NC(=O)c2cc(-c3ccc(C)o3)nc3ccccc23)nc1 | 0.88 |
| O=C(O)/C=C/c1ccc(S(=O)(=O)N2CCCCCC2)cc1 | 1.17 |
| CCn1nc(C)cc1C(=O)N1CCCC(C(=O)c2cccc(OC)c2)C1 (stereo not given) | 1.1 |
| O=C(OCC#CCSc1nnc(-c2ccncc2)o1)c1sc2ccccc2c1Cl | 1.38 |
| O=C(O)CSCc1nc2ccccc2s1 | 0.98 |
| Cn1nc(C(F)(F)F)c2cc(C(=O)N3CCOCC3)sc21 | 0.92 |
| O=C(Nc1ccc2c(c1)OCCO2)C1CCCN(c2ncccn2)C1 (stereo not given) | 4.28 (active) |
| COc1c(Cl)cc(C(=O)Nc2ccc(Cl)cn2)cc1Cl | 1.49 |
| O=C(Nc1ccc(Oc2ccccc2)cc1)c1ccco1 | 4.89 (active) |
| CCOC1CS(=O)(=O)CC1OCC (stereo not given) | 5.97 (active) |
| O=C(COc1ccc(NC(=O)c2ccccc2[N+](=O)[O-])cc1)c1ccc(F)cc1 | 1.07 |
